The supplement of paper PMC6805474

Assays:
[1] = system: Schistosoma mansoni schistosomula (NMRI); test: phenotypic severity score (0-4); higher = more antischistosomal effect, active = 2 or more; conditions: 10 µM
[2] = system: Schistosoma mansoni schistosomula (Liberian); test: drug effect (1 - score/DMSO control score) (fraction); higher = more antischistosomal effect, active = 0.5 or more; extreme values may be limits of the assay; conditions: 10 µM
Method in brief: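 Schistosomula of the Liberian strain of Schistosoma mansoni were mechanically transformed from cercariae, pre-incubated for at least 12 h, and placed at 50 per well in flat-bottom 96-well plates with Medium 199 containing 5% FCS. Compounds were tested in duplicate at 10 µM at 37 °C and 5% CO2, alongside wells holding 0.1% DMSO. Parasites were scored visually at 10× after 24, 48 and 72 h on a quarter-point scale running from 3 (normal) to 0 (dead). Drug effect came from the mean test-well score relative to the mean DMSO-well score, with negative values set to zero and plates accepted only when the DMSO wells averaged at least 2.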

[3] = system: Schistosoma mansoni schistosomula (LE); test: XTT viability relative to DMSO control; higher = more viable (less active); conditions: 72 h; 10 µM
Protocol: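 XTT/PMS was then added for a further 24 h (72 h total) and A450 was read. % viability = (sample - heat-killed control)/(DMSO control - heat-killed control) x 100, from duplicate wells in two independent experiments.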
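Throughout, for phenotypic severity score (0-4): visual microscopic scoring of shape, motility and density changes versus 0.5% DMSO solvent controls, one point per descriptor, degeneracy or death scored 4, mean of duplicate wells.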

c1ccc(Oc2ccc(-c3cc(N4CCNCC4)[nH]n3)cc2)cc1
active: phenotypic severity score ([1]; 24 h) 2 | phenotypic severity score ([1]; 48 h) 2 | phenotypic severity score ([1]; 72 h) 2
inactive: drug effect ([2]; 24 h) 0.05 | drug effect ([2]; 48 h) 0.15 | drug effect ([2]; 72 h) 0.444

COc1cccn2c(C(=O)N3CCCCC3)c(C(F)(F)F)nc12
inactive: phenotypic severity score ([1]; 24 h) 0 | phenotypic severity score ([1]; 48 h) 0 | phenotypic severity score ([1]; 72 h) 0 | drug effect ([2]; 24 h) 0.182 | drug effect ([2]; 48 h) 0.2 | drug effect ([2]; 72 h) 0.127

Cc1nnc(NCc2cccc(Cl)c2)c2ccccc12
inactive: phenotypic severity score ([1]; 24 h) 0 | phenotypic severity score ([1]; 48 h) 0 | phenotypic severity score ([1]; 72 h) 0 | drug effect ([2]; 24 h) < 0 | drug effect ([2]; 48 h) 0.25 | drug effect ([2]; 72 h) 0.127

NC(=O)c1cc(-c2ccsc2)ccc1OCCOc1ccccc1
inactive: phenotypic severity score ([1]; 24 h) 0 | phenotypic severity score ([1]; 48 h) 0 | phenotypic severity score ([1]; 72 h) 0 | drug effect ([2]; 24 h) 0.158 | drug effect ([2]; 48 h) 0.111 | drug effect ([2]; 72 h) < 0

O=C(Nc1nc(-c2ccccn2)cs1)C1CC1c1ccccc1F (stereo unspecified)
inactive: phenotypic severity score ([1]; 24 h) 0 | phenotypic severity score ([1]; 48 h) 0 | phenotypic severity score ([1]; 72 h) 0 | drug effect ([2]; 24 h) 0.182 | drug effect ([2]; 48 h) 0.3 | drug effect ([2]; 72 h) 0.127

Nc1ncnc2c1c(Cc1cccc3ccccc13)nn2CC1CCNCC1
inactive: phenotypic severity score ([1]; 24 h) 0 | phenotypic severity score ([1]; 48 h) 0 | phenotypic severity score ([1]; 72 h) 0 | drug effect ([2]; 24 h) < 0 | drug effect ([2]; 48 h) < 0 | drug effect ([2]; 72 h) < 0

Cc1ccccc1C(=O)N1N=C(Nc2ccccc2)SC1(C)C
active: phenotypic severity score ([1]; 48 h) 2
inactive: phenotypic severity score ([1]; 24 h) 1 | phenotypic severity score ([1]; 72 h) 0 | drug effect ([2]; 24 h) 0.0455 | drug effect ([2]; 48 h) 0.1 | drug effect ([2]; 72 h) 0.158

Clc1ccc(CCNc2cc(-c3ccccc3)nc3ncnn23)cc1
inactive: phenotypic severity score ([1]; 24 h) 0 | phenotypic severity score ([1]; 48 h) 1 | phenotypic severity score ([1]; 72 h) 0 | drug effect ([2]; 24 h) 0.136 | drug effect ([2]; 48 h) 0.2 | drug effect ([2]; 72 h) 0.127

O=C(Nc1cnc2ccccc2c1)c1cccc(-n2cnnn2)c1
inactive: phenotypic severity score ([1]; 24 h) 0 | phenotypic severity score ([1]; 48 h) 0 | phenotypic severity score ([1]; 72 h) 0 | drug effect ([2]; 24 h) < 0 | drug effect ([2]; 48 h) < 0 | drug effect ([2]; 72 h) 0.0303

COc1nc2ccc(Br)cc2cc1[C@@H](c1ccccc1)[C@@](O)(CCN(C)C)c1cccc2ccccc12
inactive: drug effect ([2]; 24 h) 0.318
active: phenotypic severity score ([1]; 24 h) 2 | phenotypic severity score ([1]; 48 h) 4 | phenotypic severity score ([1]; 72 h) 4 | drug effect ([2]; 48 h) 0.8 | drug effect ([2]; 72 h) 0.945

Cc1cc(C(=O)Nc2cnn(Cc3ccc(Cl)cc3Cl)c2)no1
inactive: phenotypic severity score ([1]; 24 h) 0 | phenotypic severity score ([1]; 48 h) 0 | phenotypic severity score ([1]; 72 h) 0 | drug effect ([2]; 24 h) 0.182 | drug effect ([2]; 48 h) 0.1 | drug effect ([2]; 72 h) 0.127

CCN(CC)C(=O)N1CCN(C)CC1
inactive: phenotypic severity score ([1]; 24 h) 0 | phenotypic severity score ([1]; 48 h) 0 | phenotypic severity score ([1]; 72 h) 0 | drug effect ([2]; 24 h) 0.15 | drug effect ([2]; 48 h) 0.222 | drug effect ([2]; 72 h) 0.375

c1coc(CNc2nc(N3CCCCC3)nc3ccccc23)c1
active: phenotypic severity score ([1]; 24 h) 3 | phenotypic severity score ([1]; 48 h) 2 | phenotypic severity score ([1]; 72 h) 4 | drug effect ([2]; 24 h) 1 | drug effect ([2]; 48 h) 1 | drug effect ([2]; 72 h) 1

c1cncc(NCc2ccc(-c3cc4ccncc4cc3OC3CCNCC3)s2)c1
active: phenotypic severity score ([1]; 24 h) 3 | phenotypic severity score ([1]; 48 h) 3 | phenotypic severity score ([1]; 72 h) 4 | drug effect ([2]; 72 h) 0.556
inactive: drug effect ([2]; 24 h) 0.136 | drug effect ([2]; 48 h) 0.45

CC(C)(C)OC(=O)N1CCN(c2cc(-c3ccc(Oc4ccccc4)cc3)n[nH]2)CC1
inactive: phenotypic severity score ([1]; 24 h) 0 | phenotypic severity score ([1]; 48 h) 0 | phenotypic severity score ([1]; 72 h) 0 | drug effect ([2]; 24 h) 0.0526 | drug effect ([2]; 48 h) 0.167 | drug effect ([2]; 72 h) 0.25

NCCCC(N)(C(=O)O)C(F)F (stereo unspecified)
inactive: phenotypic severity score ([1]; 24 h) 0 | phenotypic severity score ([1]; 48 h) 0 | phenotypic severity score ([1]; 72 h) 0 | drug effect ([2]; 24 h) 0.15 | drug effect ([2]; 48 h) 0.135 | drug effect ([2]; 72 h) 0.222

N#Cc1nc(-c2ccccc2)oc1S(=O)(=O)c1ccc(Cl)cc1
inactive: phenotypic severity score ([1]; 24 h) 0 | phenotypic severity score ([1]; 48 h) 0 | phenotypic severity score ([1]; 72 h) 1
active: drug effect ([2]; 24 h) 1 | drug effect ([2]; 48 h) 1 | drug effect ([2]; 72 h) 1

COc1ccc(Nc2ccccc2NC(=O)c2ccc(O)nc2)cc1
inactive: phenotypic severity score ([1]; 24 h) 0 | phenotypic severity score ([1]; 48 h) 0 | phenotypic severity score ([1]; 72 h) 0 | drug effect ([2]; 24 h) 0.182 | drug effect ([2]; 48 h) 0.45 | drug effect ([2]; 72 h) 0.4

CC1=Nc2ccc(Cl)cc2C(c2ccccc2)N1CCNC(=O)CN(C)C (stereo unspecified)
inactive: phenotypic severity score ([1]; 24 h) 0 | phenotypic severity score ([1]; 48 h) 0 | phenotypic severity score ([1]; 72 h) 0 | drug effect ([2]; 24 h) 0.35 | drug effect ([2]; 48 h) 0.333 | drug effect ([2]; 72 h) 0.375

CC1(C)Cc2c(c(N3CCOCC3)nc3snc(Br)c23)CO1
inactive: phenotypic severity score ([1]; 24 h) 0 | phenotypic severity score ([1]; 48 h) 0 | phenotypic severity score ([1]; 72 h) 0 | drug effect ([2]; 24 h) 0.0455 | drug effect ([2]; 48 h) 0.1 | drug effect ([2]; 72 h) 0.105

Cn1c(=O)c2c(S(C)(=O)=O)snc2n(C)c1=O
active: phenotypic severity score ([1]; 24 h) 4 | phenotypic severity score ([1]; 48 h) 4 | phenotypic severity score ([1]; 72 h) 4 | drug effect ([2]; 24 h) 1 | drug effect ([2]; 48 h) 1 | drug effect ([2]; 72 h) 1

CNc1nnc(Sc2cnn(-c3ccccc3)c(=O)c2Cl)s1
active: phenotypic severity score ([1]; 24 h) 4 | phenotypic severity score ([1]; 48 h) 4 | phenotypic severity score ([1]; 72 h) 4 | drug effect ([2]; 24 h) 1 | drug effect ([2]; 48 h) 1 | drug effect ([2]; 72 h) 1

CC(C)NCC(=O)Nc1cccc(C(=O)Nc2cccc(C(F)(F)F)c2)c1
inactive: phenotypic severity score ([1]; 24 h) 0 | phenotypic severity score ([1]; 48 h) 0 | phenotypic severity score ([1]; 72 h) 0 | drug effect ([2]; 24 h) 0.2 | drug effect ([2]; 48 h) 0.167 | drug effect ([2]; 72 h) 0.375

Oc1c(I)cc(I)c2cccnc12
active: phenotypic severity score ([1]; 24 h) 2 | phenotypic severity score ([1]; 72 h) 2
inactive: phenotypic severity score ([1]; 48 h) 1 | drug effect ([2]; 24 h) 0.1 | drug effect ([2]; 48 h) 0.135 | drug effect ([2]; 72 h) 0.333

N=C(N)Nc1ccc(-c2ccc(-c3ccc(N=C(N)N)c(Cl)c3)o2)cc1Cl
inactive: phenotypic severity score ([1]; 24 h) 0 | phenotypic severity score ([1]; 48 h) 0 | phenotypic severity score ([1]; 72 h) 0 | drug effect ([2]; 24 h) < 0 | drug effect ([2]; 48 h) < 0 | drug effect ([2]; 72 h) 0.0625

N=C(N)Nc1ccc(-c2ccc(-c3ccc(NC(=N)N)cc3Cl)o2)c(Cl)c1
inactive: phenotypic severity score ([1]; 24 h) 0 | phenotypic severity score ([1]; 48 h) 0 | phenotypic severity score ([1]; 72 h) 0 | drug effect ([2]; 24 h) 0.0526 | drug effect ([2]; 48 h) 0.111 | drug effect ([2]; 72 h) 0.125

CCOC(=O)c1noc(N)c1-c1ccccc1
94.1%: XTT viability [3]
inactive: phenotypic severity score ([1]; 24 h) 0 | phenotypic severity score ([1]; 48 h) 0 | phenotypic severity score ([1]; 72 h) 0 | drug effect ([2]; 24 h) 0.05 | drug effect ([2]; 48 h) 0.0811 | drug effect ([2]; 72 h) 0.0909

CN(C)CCNC(=O)N1CCCN(c2ncnc3cc(-c4ccccc4)sc23)CC1
inactive: phenotypic severity score ([1]; 24 h) 0 | phenotypic severity score ([1]; 48 h) 0 | phenotypic severity score ([1]; 72 h) 0 | drug effect ([2]; 24 h) < 0 | drug effect ([2]; 48 h) 0.2
active: drug effect ([2]; 72 h) 0.556
106%: XTT viability [3]

CC1=Nc2ccc(Cl)cc2C(O)(c2ccc(C)cc2)N1CCN1CCCCC1 (stereo unspecified)
inactive: phenotypic severity score ([1]; 24 h) 0 | phenotypic severity score ([1]; 48 h) 0 | phenotypic severity score ([1]; 72 h) 0 | drug effect ([2]; 24 h) < 0 | drug effect ([2]; 48 h) 0.188 | drug effect ([2]; 72 h) 0.375
-4.23%: XTT viability [3]

O=C(NC1CC1)c1ccc(N2CCOc3ccc(Cl)cc32)s1
active: drug effect ([2]; 72 h) 0.5
inactive: phenotypic severity score ([1]; 24 h) 0 | phenotypic severity score ([1]; 48 h) 0 | phenotypic severity score ([1]; 72 h) 0 | drug effect ([2]; 24 h) 0.35 | drug effect ([2]; 48 h) 0.459
83.5%: XTT viability [3]

CCOc1ccc(-c2nc(NC(=O)CS(=O)(=O)c3ccccc3)sc2C)cc1
inactive: phenotypic severity score ([1]; 24 h) 0 | phenotypic severity score ([1]; 48 h) 0 | phenotypic severity score ([1]; 72 h) 1 | drug effect ([2]; 24 h) 0.1 | drug effect ([2]; 48 h) 0.0811 | drug effect ([2]; 72 h) 0.111
61.8%: XTT viability [3]
